Laboratory results: PubChem BioAssay AID1347131 (National Center for Advancing Translational Sciences (NCATS), 2019)
Screen size: about 410,000 compounds; about 2,000 (0.49%) were called active. Roughly 8% stayed inconclusive and do not appear here. The list comes from a sample in which actives are over-represented; it also holds similar structures and randomly drawn compounds. Unmarked numbers belong to inactive results. Calls follow the shape of the full dose curve; tested in HEK293 reporter line.

Assay: qHTS Assay for Foot and Mouth Disease Virus Antivirals: Primary Screen against the MLPCN compound library; also: nearly all actives have a fitted effect of over 55% in size
Settings: FMDV antiviral cell-based qHTS; series mostly up to 57.9 µM; activity, negative = inhibition: at the top concentration
Potency is read from the fitted curve at half-maximal effect.

SMILES | Potency | activity, negative = inhibition [%]
COc1ccc(-c2ccc(C(=O)N3CCN(C)CC3)c3occc23)c(C)c1 | – | -36.9
CN1/C(=C\C(=O)COC(=O)CNC(=O)c2ccc3ccccc3c2)C(C)(C)c2ccccc21 | – | -30.8
NC(=O)COc1ccccc1/C=C1/SC(=O)N(CC(=O)N2CCc3ccccc3C2)C1=O | – | -38
Cc1cc(C)n2c(Nc3c(C)cccc3C)c(-c3ccccn3)nc2n1 | – | -37.5
Cc1ccc2nc(-c3ccc(NC(=O)COC(=O)c4cncc(Br)c4)cc3)sc2c1 | 17.8 µM (active) | –
Cc1cc(OCc2nc(-c3ccncc3)no2)cc(C)c1Cl | – | -36.6
COc1ccc(C(C)(O)c2nc(-c3ccc(S(C)(=O)=O)cc3)cs2)cc1 (stereo not drawn) | – | -32.7
CSc1ccc(NC(=O)N2CC=C(n3c(=O)[nH]c4ccccc43)CC2)cc1 | – | -19.7
CC(=O)Nc1ccc(S(=O)(=O)N(C)CC(=O)Nc2ccc(Br)cc2F)cc1 | – | -32.1
CC(=O)Nc1ccc(S(=O)(=O)Nc2nc3ccccc3s2)cc1 | – | 135
COc1cc(OC)cc(C(=O)Nc2ccc3c(c2)CCCN3C(=O)c2cccs2)c1 | – | -30.8
CCCCCn1nc(C(=O)OCC(=O)c2c(N)n(C)c(=O)n(C)c2=O)c2ccccc2c1=O | – | -32.9
Cc1cccc(-n2c(O)c(C=Nc3ccccc3)c3ccccc3c2=O)n1 | – | -31.3
Cc1ccccc1CN1C2=NCCN2c2ccccc21 | – | -33.6
CN(C)S(=O)(=O)c1ccc(C(=O)N2CCC(c3nc4ccccc4o3)CC2)cc1 | – | -38.5
CCOc1cc(/C=C2\C(=O)N(c3ccc(C(N)=O)cc3)N=C2C)ccc1OC(=O)c1cccs1 | – | -38
Cc1ccc(-n2ncc3c(N4CCCCC4)ncnc32)cc1 | – | -57.3
CC(=O)c1ccc(N2CCN(C(=O)CCCCn3c(=O)[nH]c4ccsc4c3=O)CC2)cc1 | – | -34.1
COc1ccc(NC(=O)c2c(NC(=O)c3ccc(Br)cc3)sc3c2CCCC3)cc1 | – | -31.2
CN(C)S(=O)(=O)N1CCC(Oc2cccc(C(=O)NCCC3=CCCCC3)c2)CC1 | – | -46.3
CCOc1ccc(/C=C2\CCc3ccccc3C2=O)cc1 | 20 µM (active) | –
COc1ccc(/C=C/C(=O)Nc2ccccc2)cc1S(=O)(=O)N1CCOCC1 | 12.6 µM (active) | –
CCc1ccc(C2CC(c3cccc(OC)c3)n3nc(N)nc3N2)cc1 (stereo not drawn) | – | -34.8
Cc1ccc(-n2ncc3c(N4CCN(c5ccc(F)cc5)CC4)ncnc32)cc1 | – | -27.8

SMILES | Potency | activity, negative = inhibition [%]
CC(C)Oc1ccc(CN2CCC2(C)C(=O)Nc2cccc(Oc3ccccc3)c2)cc1 (stereo not drawn) | – | -33.4
Cc1ccc(S(=O)(=O)N(C)CC(=O)Nc2ccncc2)cc1 | – | -36.4
COc1ccc(C2C3C=CCC(c4cccc(-c5ccc(C)cc5)c4)C3C(=O)N2Cc2ccccc2)cc1Cl (stereo not drawn) | 12.6 µM (active) | –
N#Cc1cc2c(nc1SCC(=O)Nc1ccc(OC(F)(F)F)cc1)C1CCN2CC1 | 15.8 µM (active) | –
CC(=O)c1cc(-c2ccccc2)n(CC(=O)Nc2ccc(C)c(C)c2)c1C | – | -30
COc1ccc2nc(C)cc(SCC(=O)N/N=C/c3c(OC)ccc4ccccc34)c2c1 | – | -36.7
Cc1cccc(C(=O)O/N=C(\N)c2ccccn2)c1 | 8.91 µM (active) | –
CC1CC(C)CN(S(=O)(=O)c2ccc(C(=O)Nc3sccc3C(N)=O)cc2)C1 (stereo not drawn) | 8.91 µM (active) | –
COc1ccc(C(C)(O)c2nc(-c3ccncc3)cs2)cc1 (stereo not drawn) | – | -42.2
COc1cccc(NC(=O)c2cc3ccccc3oc2=O)c1 | 20 µM (active) | –
CC(C)(C)OC(=O)N1CCC(c2c(C(=O)N3CCN(Cc4ccccc4)CC3)cnn2-c2ccc(Cl)cc2)CC1 | – | -34
CC(C)(C)n1ncc2c(=O)n(Cc3c(Cl)cccc3Br)cnc21 | – | -48.1
OCCCCCNc1ncnc2ccccc12 | – | -38.3
O=C1CC(c2ccco2)CC(O)=C1C=NCCN1CCN(C(=O)Nc2ccc(Cl)cc2)CC1 (stereo not drawn) | – | -33.6
O=C(CCCCCN1C(=O)c2ccccc2C1=O)Nc1cccc(O)c1 | – | -35.8
Cc1cccc(C)c1NC(=O)Cn1c(=O)n(Cc2ccco2)c(=O)c2ccc(C(=O)NC3CCCC3)cc21 | – | -30.3
Cc1cc(NC(=O)c2ccc(N(C)S(=O)(=O)c3ccccc3)cc2)no1 | – | -30.5
COc1ccccc1CN1C(=O)c2cccc3cccc(c23)C1=O | – | -31
COc1ccc(NC(=S)N2CCN(Cc3ccc(C)cc3)CC2)cc1 | – | -30.3
O=C(CCS(=O)(=O)c1ccc(Br)cc1)N1CCN(c2ccccc2F)CC1 | – | -41.8
O=C(O)c1ccc(N/N=C/c2cc(Br)cs2)cc1 | 11.2 µM (active) | –
O=C(Nc1cccc(C(F)(F)F)c1)c1ccc2c(c1)nnn2C1CCCC1 | 12.6 µM (active) | –
COc1ccc(Oc2ncc3nc(-c4ccccc4)c(=O)n(CCC#N)c3n2)cc1 | – | -39
COc1ccc(-c2nc(NC(=O)c3c(C)noc3C)sc2C)cc1 | – | -38.1
